# From ChEMBL document CHEMBL3988442, “University of Dundee, Small-Polar-MMV Screening Library” (2021)
# Out of some 66,000 compounds screened, about 960 (1.5%) showed an effect of 50% or more. The full list was thinned out, with strong results kept by preference.
# Test system: Trypanosoma brucei
# Assay: Trypanosoma brucei 72 hour study
# Type: functional, organism-based
# Set-up: scale not given: in the data most compounds retested in dose-response had high values
smiles,measurement,setting,value
CN(Cc1ccccc1O)CC1CCCN(CCc2ccc(Cl)cc2)C1 (centres undefined),Percent Effect,"30 µM, 30.03 µM",6.545%
CN(Cc1cccc(O)c1)CC1CCCN(CCc2ccc(Cl)cc2)C1 (centres undefined),Percent Effect,"30 µM, 30.03 µM",55.85%
CN(Cc1ccncc1)CC1CCCN(CCc2ccc(Cl)cc2)C1 (centres undefined),Percent Effect,"30 µM, 30.03 µM",15.49%
Cc1nc[nH]c1CN(C)CC1CCCN(CCc2ccc(Cl)cc2)C1 (centres undefined),Percent Effect,"30 µM, 30.03 µM",61.25%
COc1ccc(CCN2CCCC(CN(C)Cc3[nH]cnc3C)C2)cc1 (centres undefined),Percent Effect,"30 µM, 30.03 µM",11.78%
CN(Cc1cnc(N)nc1)CC1CCCN(CCc2ccc(Cl)cc2)C1 (centres undefined),Percent Effect,"30 µM, 30.03 µM",-6.233%
Cc1ccc(NC(C)(C)c2nnnn2-c2ccc(Cl)cc2)c(C)c1,Percent Effect,"30 µM, 30.03 µM",-23.29%
Cc1nc2cc(C3CCN(Cc4ccccc4F)C3)nn2c(O)c1C (centres undefined),Percent Effect,"30.3 µM, […]",14.24%
Cc1nnc([C@H]2C[C@@H]3CCN(Cc4ccc(C)o4)C[C@H]3O2)[nH]1.O=C(O)C(F)(F)F,Percent Effect,"30 µM, 30.03 µM",-11.08%
COc1cc2c(cc1CN1CCn3c(CO)nnc3C1)CCC2.O=C(O)CC(O)(CC(=O)O)C(=O)O,Percent Effect,"30.3 µM, […]",-66.2%
O=C(COCC1CC[C@H]2[C@H](CCN2c2ncccn2)O1)N1CCCC1.O=C(O)C(F)(F)F (some centres undefined),Percent Effect,"30 µM, 30.03 µM",-11.45%
O=C(COC[C@H]1CC[C@H]2[C@H](CCN2c2ncccn2)O1)N1CCCC1.O=C(O)C(F)(F)F,Percent Effect,"30 µM, 30.03 µM",52.31%
O=C(COC[C@H]1CC[C@H]2[C@H](CCN2c2ccccn2)O1)N1CCCC1.O=C(O)C(F)(F)F,Percent Effect,"30 µM, 30.03 µM",-34.45%
O=C(CC1CC1)N1CCC2(CC1)CN(c1cccnc1)C(=O)CO2.O=C(O)C(F)(F)F,Percent Effect,"30.3 µM, […]",-59.01%
CCOc1ncccc1C(=O)N1CCC(Nc2ccc(C)nn2)CC1,Percent Effect,"30.3 µM, […]",1.842%
same,Percent Effect,"10 mM, 10 mM as filed; unlikely as a test dose",-20.5%
CN(C)S(=O)(=O)N1C[C@H]2C[C@H](C(=O)Nc3cccnc3)[C@@H](C1)O2,Percent Effect,"30.3 µM, […]",-739.2%
N#Cc1c(C2CC2)cc(-c2ccc(O)cc2)nc1N,Percent Effect,"30 µM, 30.03 µM",17.72%
COc1ccc(-c2cc(C3CC3)c(C#N)c(N)n2)cc1F,Percent Effect,"30.3 µM, […]",93.34%
N#Cc1c(C2CC2)cc(-c2ccc(F)c(F)c2)nc1N,Percent Effect,"30.3 µM, […]",-90.74%
CN(C)CCO[C@@H]1CC[C@H]2[C@H]1OCCN2C(=O)c1ccc(F)cc1.O=C(O)C(F)(F)F,Percent Effect,"30.3 µM, […]",-19.82%
CN(C)c1cc(CNC(=O)Nc2ccc(N3CCCC3)nc2)ccn1,Percent Effect,"30.3 µM, […]",18.28%
O=C(CC1CCC2(CC1)CCN(Cc1cccnc1)CC2)N1CC=CC1.O=C(O)C(F)(F)F.O=C(O)C(F)(F)F,Percent Effect,"30.3 µM, […]",-37.26%
O=C(C1CCOC1)N1CCC2(CCN(Cc3nccs3)C2)CC1 (centres undefined),Percent Effect,"30 µM, 30.03 µM",6.218%
O=C(C1CCOC1)N1CCC2(CCN(Cc3nccs3)CC2)CC1 (centres undefined),Percent Effect,"30 µM, 30.03 µM",55.49%
O=C(C1CCOCC1)N1CCC2(CCN(Cc3nccs3)CC2)CC1.O=C(O)C(F)(F)F,Percent Effect,"30 µM, 30.03 µM",11.85%
CCn1cc(C(=O)N2C[C@H]3C[C@H](Oc4ccccc4)C[C@H]3C2)cn1,Percent Effect,"30.3 µM, […]",7.287%
CS(=O)(=O)NCc1nnc2n1CCN(Cc1ccncc1)C2,Percent Effect,"30.3 µM, […]",-346.7%
CS(=O)(=O)NCc1nnc2n1CCN(Cc1cccnc1)C2,Percent Effect,"30.3 µM, […]",-308.6%
CS(=O)(=O)NCc1nnc2n1CCN(Cc1ccccn1)C2,Percent Effect,"30.3 µM, […]",73.82%
CC(C)=CCN1C(=O)[C@H]2CC[C@@H]1CN(c1ncccc1C(N)=O)C2,Percent Effect,"30 µM, 30.03 µM",2.727%
CC1c2ncc(CNC(=O)C3CC3)n2CCN1Cc1nccs1.O=C(O)C(F)(F)F (centres undefined),Percent Effect,"30.3 µM, […]",-11.04%
CC(C)(C)n1ncc2c(=O)[nH]c(NC3CC=CC3)nc21,Percent Effect,"30 µM, 30.03 µM",100.8%
CN1CC(Nc2nc3c(cnn3C(C)(C)C)c(=O)[nH]2)CCC1=O (centres undefined),Percent Effect,"30 µM, 30.03 µM",-21.89%
CC(C)(C)n1ncc2c(=O)[nH]c(N3CC(O)C3)nc21,Percent Effect,"30 µM, 30.03 µM",18.67%
Cc1ncc(CN2CCC(N(C)Cc3noc(C4CC4)n3)C2)s1 (centres undefined),Percent Effect,10 µM,-20.3%
CC(Cn1cccn1)NC(=O)NCc1cccnc1 (centres undefined),Percent Effect,10 µM,-30.88%
O=C(O)C(c1ccc2c(c1)OCCO2)N1CCC(N2CCSCC2)CC1 (centres undefined),Percent Effect,"30 µM, 30.03 µM",-29.57%
Cc1nc2ccccc2nc1CN(C)CC1CCCN1c1cccnn1 (centres undefined),Percent Effect,"30 µM, 30.03 µM",-12.68%
Cc1nc(CN(C)CC2CCCN2c2cccnn2)nc2ccccc12 (centres undefined),Percent Effect,"30.3 µM, […]",101.1%
CN(Cc1nc(N)c2ccccc2n1)CC1CCCN1c1cccnn1 (centres undefined),Percent Effect,"30 µM, 30.03 µM",4.932%
Cc1nn(C)c(N(C)C)c1CNCCOc1ccc2c(c1)OCO2.Cl,Percent Effect,10 µM,-62.44%
COc1ccc(CN2CCc3nnc(COCCN(C)C)n3CC2)cc1.O=C(O)C(F)(F)F.O=C(O)C(F)(F)F,Percent Effect,"30.3 µM, […]",-2.661%
Brc1cccnc1OC1CCNCC1.Cl,Percent Effect,"30 µM, 30.03 µM",-18.95%
Cl.Fc1ccccc1Cn1c(C2CCNCC2)cc2cccnc21,Percent Effect,"30.3 µM, […]",37.09%
O=C(NCC1CCOC1)N1CCN(Cc2ccc3c(c2)CCO3)CC1 (centres undefined),Percent Effect,"30 µM, 30.03 µM",54.6%
O=C(Nc1cc(CCC2CCN(CCO)CC2)ccn1)c1ccccn1,Percent Effect,"30.3 µM, […]",100.1%
COC(=O)CCc1c(C)nc2cc(O)nn2c1C,Percent Effect,"30 µM, 30.03 µM",37.13%
CN(C)c1ccc(CNC2=NCCCN2)cc1.I,Percent Effect,"30.3 µM, […]",99.22%
CNC(=O)[C@@H]1C[C@H]2CN(Cc3ccc(C)s3)C[C@H]2N1C(C)=O.O=C(O)C(F)(F)F.O=C(O)C(F)(F)F,Percent Effect,"30.3 µM, […]",-19.68%
CCN(CC)CCCNc1nccc(-c2cn(C)nc2C)n1,Percent Effect,"30.3 µM, […]",0.2363%
Cc1ccc(NC(=O)c2cc(S(=O)(=O)N3CCCCC3)c[nH]2)cc1F,Percent Effect,"30 µM, 30.03 µM",-33.42%
CC(C)N(C)Cc1cnc2n1CCN(C(=O)Cc1ccsc1)C2.O=C(O)C(F)(F)F,Percent Effect,"30 µM, 30.03 µM",-22.47%
CS(=O)(=O)N1CCO[C@H]2[C@@H](Oc3ncccc3F)CC[C@@H]21.O=C(O)C(F)(F)F,Percent Effect,"30.3 µM, […]",12.73%
CN(C)CCn1c2c(ccc1=O)CC(NC(=O)NC1CCCC1)CC2.O=C(O)C(F)(F)F (centres undefined),Percent Effect,"30.3 µM, […]",-38.22%
COc1ccc2c(c1)nc1n2[C@@H](CNC(=O)c2ccccn2)COC1,Percent Effect,"30 µM, 30.03 µM",-12.62%
O=C(NC1CCCC1)C1Cc2nc(-c3ccsc3)sc2N1CC1CC1 (centres undefined),Percent Effect,"30.3 µM, […]",33.5%
N#Cc1cn(C2CC2)c(=O)n(Cc2cc(-c3cccs3)on2)c1=O,Percent Effect,"30.3 µM, […]",-130.2%
O=C1CC2(CCN(Cc3ccoc3)CC2)CN1Cc1cc(F)cc(F)c1,Percent Effect,"30 µM, 30.03 µM",-15.51%
Nc1cc(-c2c[nH]nc2C2CCN(C(=O)C3CCCC3)C2)ccn1 (centres undefined),Percent Effect,"30.3 µM, […]",38.23%
Cc1nc(-c2ccc(CO)cc2)cc(C2CCNCC2)n1.Cl,Percent Effect,"30.3 µM, […]",-17.1%
O=C(NCCC1COc2ccccc2O1)c1ccc(-c2cc[nH]n2)nc1 (centres undefined),Percent Effect,"30 µM, 30.03 µM",51.23%
COc1ccc(C)cc1NC(=O)Nc1cnc(N2CCCC2)nc1,Percent Effect,"30 µM, 30.03 µM",-9.808%
CN1CCN(c2cc(NC(=O)Cn3ccc4ccccc43)ncn2)CC1,Percent Effect,"30.3 µM, […]",101.2%
CCn1cc(NC(=O)c2c(C)nn(C)c2C)c(C(N)=O)n1,Percent Effect,"30.3 µM, […]",53.08%
CCCNC(=O)c1nn(CC)cc1NC(=O)c1c(C)nn(C)c1C,Percent Effect,"30.3 µM, […]",45.33%
Cc1cncc(NC(=O)c2ccc(CN3CC[C@H](O)C3)cc2)c1,Percent Effect,"30.3 µM, […]",-21.22%
Cc1nn(C)c(C)c1CC(=O)N1CCCN(c2cccnn2)CC1,Percent Effect,"30.3 µM, […]",-5.706%
O=S(=O)(NCCc1nc(-c2cccnc2)n[nH]1)NCc1ccccc1,Percent Effect,"30.3 µM, […]",-84.2%
CC[C@H](C)[C@H](N)C(=O)N1CC(=O)c2sc(NC3CCCCC3)nc2C1,Percent Effect,"30.3 µM, […]",89.66%
Br.Cc1ccc(N(CC(=O)c2ccc(Br)cc2)C2=NCCCCC2)cc1,Percent Effect,"30 µM, 30.03 µM",102.1%
CC1CN(C)c2ccccc2CN1CCn1cncn1 (centres undefined),Percent Effect,"30 µM, 30.03 µM",-41.9%
CCS(=O)(=O)c1ccccc1N1CCC(NC(C)=O)CC1,Percent Effect,"30 µM, 30.03 µM",4.915%
Cc1cc(C)c2cc(CNCc3ccco3)c3nn(C)c(=O)n3c2c1,Percent Effect,"30.3 µM, […]",8.532%
COCCN1C(=O)C[C@H]2[C@H]1CCN2Cc1cccc(C#N)c1.O=C(O)C(F)(F)F,Percent Effect,"30 µM, 30.03 µM",17.08%
COc1cccc(-c2noc(-c3ccc(NCC(C)C)nc3)n2)c1OC,Percent Effect,"30 µM, 30.03 µM",3.504%
O=C(NCCC1COc2ccccc2O1)c1ccc(N2CC(O)C2)nc1 (centres undefined),Percent Effect,"30 µM, 30.03 µM",57.01%
CC(C)SCC(=O)NCc1cc2n(n1)CCCN(C1CCCCC1)C2,Percent Effect,"30 µM, 30.03 µM",-6.203%
COc1cc([C@@H]2N[C@H](c3nccs3)Cc3ccsc32)cc(OC)c1OC,Percent Effect,"30.3 µM, […]",-6.656%
Fc1ccccc1CC1CCN(Cc2cscn2)CC1,Percent Effect,"30 µM, 30.03 µM",-2.509%
Cc1cnc(CN(Cc2ccc(C#N)cc2F)C2CCN(C)C2)o1 (centres undefined),Percent Effect,"30 µM, 30.03 µM",-34.7%
CS(=O)(=O)N1Cc2ccccc2C2(CCN(C(=O)c3ccno3)CC2)C1,Percent Effect,"30.3 µM, […]",-25.32%
Cc1nc[nH]c1CN1CCN(C(=O)C2(C)CC2)[C@H]2CS(=O)(=O)C[C@H]21,Percent Effect,"30 µM, 30.03 µM",1.317%
COc1cccc(CN2CCCCCC2c2cccc(C)c2)c1O (centres undefined),Percent Effect,"30 µM, 30.03 µM",-7.245%
CCn1ccnc1CN1CCCC1C(=O)Nc1nccs1 (centres undefined),Percent Effect,"30.3 µM, […]",4.608%
Cc1nc(-c2ccc(F)c(F)c2)cc(C2CCNCC2)n1.Cl,Percent Effect,"30.3 µM, […]",101.1%
COc1ccc(C(=O)C2CCCN(c3cc(N)ncn3)C2)c(C)c1 (centres undefined),Percent Effect,"30.3 µM, […]",35.59%
Nc1cc(-c2c[nH]nc2C2CCCCN2C(=O)C2CCCC2)ccn1 (centres undefined),Percent Effect,"30.3 µM, […]",11.59%
CNc1cc(C)nc(N2C[C@@H](C(=O)O)[C@H](C3CC3)C2)n1,Percent Effect,"30 µM, 30.03 µM",-4.016%
CN(C)C(=O)CN1C(=O)C[C@@H]2[C@@H]1CCN2Cc1cccc(C#N)c1.O=C(O)C(F)(F)F,Percent Effect,"30.3 µM, […]",-180.8%
CCc1ncc(CN2CCOC(Cc3cccc(F)c3)C2)cn1 (centres undefined),Percent Effect,"30.3 µM, […]",-57.81%
CC(Nc1c(F)cc(C#N)cc1F)c1cccc(S(N)(=O)=O)c1 (centres undefined),Percent Effect,"30 µM, 30.03 µM",39.53%
CC(C)Oc1cc(N2C[C@H](C3CC3)[C@@H](N)C2)nc(N)n1,Percent Effect,"30 µM, 30.03 µM",88.99%
CC(C)(N)C(=O)N1CCCC(C(=O)c2ccc(C(C)(C)C)cc2)C1 (centres undefined),Percent Effect,"30.3 µM, […]",89.7%
